# From PubChem BioAssay (NCI)
# About 79,000 compounds went through this panel and 15% of them were active in at least one assay; those are over-represented in the sample as a whole. A number with no mark means an inactive call. The source made the active and inactive calls. Cut-off read from the data, not from the text of the source: active = growth inhibition above about 70%; inactive = the rest.
# Assay: NCI Yeast Anticancer Drug Screen. Data for the rad14 strain (AID 159);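 note: 0% = growth of vehicle-treated control cultures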
# Conditions: S. cerevisiae rad14 strain growth inhibition; at 33.0 µM; hits give high values
# Summary of the method: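 Screen for anticancer potential: a yeast strain altered in DNA damage repair is grown with compound, and reduced growth is quantified against vehicle controls.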
row,SMILES,growth inhibition
1,O=C1/C(=C/c2ccccc2)CCCC1CN1CCCCC1 (configuration not stated),98% (active)
2,C#CCN(Cc1ccc2nc(N)[nH]c(=O)c2c1)c1ccc(C(=O)NC(CCC(=O)O)C(=O)O)cc1 (configuration not stated),44%
3,CCOC1(c2cccc([N+](=O)[O-])c2)c2ccccc2Oc2ccccc21,7%
4,O=C(O)CNC(=S)Nc1ccccc1,47%
5,N/C(=N/N=C/c1cc(Br)cc(Br)c1O)NO,97% (active)
6,C[Si](C)(C)/C=C/CCNC(C#N)c1ccccc1 (configuration not stated),52%
7,CCCCCCCCCCCCCCCCOP(=O)(O)OCC(N)C(=O)O (configuration not stated),98% (active)
8,CC1=C(C(=O)NCc2ccccc2)C(c2ccccc2)C(C(=O)NCc2ccccc2)=C(C)N1,16%
9,O=[N+]([O-])c1cc(S(=O)(=O)Nc2ccccc2)ccc1Nc1ccccc1,89% (active)
10,COc1cc2ccnc(-c3c4ccccc4c(N)c4c(OC)c(OC)ccc34)c2cc1OC,8%
11,CCOC(=O)C(Br)C(Br)c1ccccc1Cl (configuration not stated),98% (active)
12,CCOC(=O)C1=C(C)NC(C)=C(C(=O)OCCNC(=O)c2ccc(N=[N+]=[N-])cc2)C1c1ccccc1C(F)(F)F (configuration not stated),8%
13,Cc1cc(C)c(NC(=S)NC(=O)c2ccccc2)cc1C,-16%
14,CNCCCNc1c2ccccc2nc2cccc([N+](=O)[O-])c12,96% (active)
15,COc1c(O)c(C=O)c(Br)c(C=O)c1O,42%
16,Cc1c(C)c(C)c(CSC(=N)N)c(C)c1C,85% (active)
17,O=C(CSC(=S)N1CCCCC1)Nc1nc2c(s1)CCCC2,11%
